Data published in the supplement of paper PMC6555819.

Tested on: VDR:RXRa (NR concentration 270 nM, RXRa partner concentration 90 nM)
Test: PBM binding z-score (relative to random genomic background probes); higher = stronger binding; sequences stand for … in GC…GCGATTGACAGCGTAGAATGAAGG
Procedure: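 Protein-binding microarray (Agilent 4x180K custom design, double-stranded 60-nt probes: 5' GC cap, 34-nt variable region, 24-nt constant primer region; full probe sequence given). Purified or IVT nuclear receptor:RXRα heterodimers (3:1 NR:RXRα, mostly 270:90 nM) or homodimers were incubated for 1 h in PBS with 2% milk and no ligand, then detected with Alexa488 antibodies. Fluorescence from o1-orientation probes (~5 replicates averaged) was converted to z-scores against 500 random hg19 background probes. Variable regions are seed direct-repeat (DR0–DR5) sites, all their single-nucleotide variants and half-site ablations.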

Sequence | PBM binding z-score
ATCTCTAGGTAACCAAGTTCAGTGACTGCCGAAC | 4.15
AGTCAAAGTTCACTAGGTAACGTAAGATTCAGCT | 3.83
CCTACTGGGCCATTCAGAAGTCATTGATCATATG | -0.356
ATCTCTAGGTAAAGATAGTACAGTGAATGCAAAT | 0.325
AGACTGAGGTTACCAAAGATCAGGGAAACGCTTG | 1.13
ATCTCTAGGTAGCAAGTTCAGTGAAAGAGAGGAC | 1.35
ACAGACAGGTGAGTGAAGGTAAATCAGCTGGACG | -0.406
CCTGCTAGGTCAGTGGTCAGCTAAAGCAGCTCGC | -0.183
GATACAGGGTCAGCTAGTGGCCAGAGTATGGAAA | 2.34
CCGTCTGGGGCAAAGGTTACCATACTCAGTACGA | 1.55
TCTGCTAGGTCAACGATGGTCAGCAAATCTGCTA | 1.64
CAAACTAGGTCAATGGTCAAAGTCGAGCCAACCA | 1.67
TCTCGGAGGACAAGAAAGGTCAGAGCTCGACATC | 2.67
CCTACTTGGTCAAGGTCACACACGCTATAGGTAC | 3.97
ACTAGCAGGCCAAGTTTTGGTCACTCAAACAAAG | -0.348
CCTAGTTGGTCAGGAGCTCACACACCGGATATGA | 0.0372
GCATATAGGTAACACAAGGTGAAAGTCCGATTGT | 0.418
CGTCCAAGGTCAGAGAGGTCAGTGAATGCCGAGT | 7.26
AGAATGAGGTTATACGTCGATCAGGGAAGAAAGT | 1.29
CCTGCTAGGTCATAGTCAGCTAATCTACAGTATG | 1.28

Sequence | PBM binding z-score
TCTATTAGTTGAAGCGCAACCGACGAGTCCGTTT | 0.736
CAGCCTAAGTCAGGGCCAGTATAGGAGGAACGTT | -0.626
TCGAGTAGGTTAGTCGGGGCATTTAGCCAACATA | 2.2
AGAACGAGGGCACGTTGAGTTGATAGCAGAGTAG | 2.32
TCTCGGAGGACACGAGGGTCAGAGCTTTCCAGAG | 1.7
ATATGTAGGTTAAGGGTCATTCCGGTTGGTTCGC | 5.11
CTACCAAGGTGAACAAGATCGTTGATTACTATTC | 1.31
GCGACTGGGGCAAAGCAGGTTACCCTAAGGTTGG | 0.0152
CCTTACGTGTCACTGACAGGTTATAGCATTTGGA | 0.871
ATACCAAGGTGATCGTGAGGTCGTCGATACTAAC | 2.72
GGAACGAGGGCAAAGTTGAGAGCATCTGTCGACG | 1.55
ATATGTAGGCTAGCTGGGGTCATTCAGACTAGGC | 4.77
TCTGCTAGGTCACCGATGGTCAGCTAATCTGCTA | 2.17
ATACCAAGCTGATCGTGAGGTCGTTGATACTAAC | 1.38
CCTTACGGGTCACGAGGTTATCGCACGACGAGCG | 5.31
CCGACTGGGGCAGAGGTTACCATACTCAGTACGA | 0.52
CCTAGCAGGCCAATCTGGGTCACTCATGGCTTGA | 0.303
ATCTCTACGTAAAGTTCAGTGAAAGATCGATAGA | 1.67
CGTCCAAGGTCATAGGAGGTCAGAGAAGACAGAT | 6.67
ATATGTAGGTTAAGGGTCATTTAGGTTGGTTCGC | 5.38
